# Assay results reported in PubChem BioAssay (NCI).
# About 83,000 compounds went through this panel and 20% of them were active in at least one assay; those are over-represented in the sample as a whole.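 Interpretation: 100, growth as untreated; towards 0, rising growth inhibition; 0, no net growth; 0 to -100, cell death. Compounds scoring below 10 were considered active.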 A number with no mark means an inactive call. Active and inactive are the calls of the source.
# Columns and labels:
# Test in all cases: NCI-60 one-dose screen, 48 h (100 = growth as untreated, 0 = no growth, -100 = all killed)
# [1] = system: SK-MEL-2 melanoma; details: 10 µM unless noted
# [2] = system: EKVX NSCLC; details: 10 µM unless noted
# [3] = system: SN12C renal; details: 10 µM unless noted
# [4] = system: UO-31 renal; details: 10 µM unless noted
# [5] = system: TK-10 renal; details: 10 µM unless noted
# [6] = system: ACHN renal; details: 10 µM unless noted
# [7] = system: CAKI-1 renal; details: 10 µM
# [8] = system: A498 renal; details: 10 µM unless noted
# [9] = system: CCRF-CEM leukemia; details: 10 µM unless noted
# [10] = system: MOLT-4 leukemia; details: 10 µM unless noted
# [11] = system: SR leukemia; details: 10 µM unless noted
# [12] = system: OVCAR-8 ovarian; details: 10 µM unless noted
# [13] = system: OVCAR-5 ovarian; details: 10 µM unless noted
# [14] = system: OVCAR-4 ovarian; details: 10 µM unless noted
# [15] = system: SK-OV-3 ovarian; details: 10 µM unless noted
# [16] = system: IGROV1 ovarian; details: 10 µM unless noted
# [17] = system: OVCAR-3 ovarian; details: 10 µM unless noted
# [18] = system: HS 578T breast; details: 10 µM unless noted
# [19] = system: NCI/ADR-RES ovarian; details: 10 µM unless noted
# [20] = system: RPMI-8226 leukemia; details: 10 µM unless noted
SMILES,growth [1],growth [2],growth [3],growth [4],growth [5],growth [6],growth [7],growth [8],growth [9],growth [10],growth [11],growth [12],growth [13],growth [14],growth [15],growth [16],growth [17],growth [18],growth [19],growth [20]
Nc1ccc(-c2nnc(SCc3ccc(O)c4ncccc34)n2-c2ccccc2)cc1,12.4%,30%,5.29% (active),4.44% (active),25.3%,12.4%,12.9%,15.8%,20.7%,29.5%,36.5%,12.5%,34.4%,12.4%,8.19% (active),14.3%,19.2%,5.08% (active),45.2%,
CCN(CC)Cc1c(-c2cccc(OC(F)(F)F)c2)[nH]c2ccc(N3CCCC3)cc2c1=O,106%,90.6%,93.3%,77.7%,124%,98.4%,77.3%,104%,98.4%,69.4%,91.4%,96.2%,92.5%,101%,111%,79.6%,104%,87.3%,92.5%,
COc1ccc(N2CCN(C(=O)CSc3ccc(-c4nc5cc(C)c(C)cc5[nH]4)cn3)CC2)cc1,87.1%,53.3%,83.2%,65.1%,101%,77.5%,73.4%,90.9%,18.4%,6.92% (active),43.6%,56.4%,,37.6%,94.6%,68.2%,,94.8%,49.3%,17.1%
O=C(CCCCCCN1CC(=O)N2[C@@H](c3cccc(Cl)c3)c3[nH]c4ccccc4c3C[C@H]2C1=O)NO,56%,70.1%,65.7%,60.3%,57.1%,87.1%,47.7%,72.8%,17.1%,17.5%,39.5%,34.8%,54.3%,61%,51.8%,4.61% (active),36.3%,69.3%,94.3%,
COc1ccc(Oc2ccc(C3CC(c4cc(OC)c(OC)c(OC)c4)=NN3C(C)=O)cc2)cc1 (stereo unspecified),49%,25.4%,22.3%,10.1%,20%,20.8%,36.1%,29.5%,37.7%,14.2%,35.7%,30.3%,50.2%,18%,50.9%,19.7%,25.1%,51.3%,19.8%,
O=c1oc2ccc(-c3ccc(F)cc3F)cc2c(=O)n1-c1cccc(C(F)(F)F)c1,-12.5% (active),8.73% (active),1.14% (active),-18.5% (active),15.4%,4.3% (active),-12.2% (active),-34.1% (active),22.6%,5.65% (active),18.4%,12.4%,,13.4%,0.403% (active),8.17% (active),10.9%,-4.83% (active),4% (active),-12.9% (active)
CCCC(=O)NC(c1cccnc1)c1cc(C(C)=O)c2cccnc2c1O (stereo unspecified),62.8%,22.3%,43.9%,13.6%,39.1%,14.5%,20.5%,56.6%,20.8%,25.1%,52.5%,21.7%,40%,19.6%,31.9%,36.7%,17.1%,69.6%,30.4%,
CC(C)C(=O)Nc1ccc(-c2nc(-c3cccc(O)c3)c(-c3ccnc(Br)c3)[nH]2)cc1,44.1%,80.6%,63.5%,24%,81.1%,64.2%,45.1%,37.4%,17.3%,9.54% (active),-3.9% (active),49.5%,84.3%,43.4%,54.5%,59.4%,56.1%,-12% (active),92.3%,
CCCC(=O)NC(c1cccnc1)c1cc(Cl)c2cccnc2c1O (stereo unspecified),42.7%,24%,44.4%,22.3%,47.6%,20.5%,34.6%,89.9%,25%,30.3%,39.6%,21.9%,,22.7%,44.4%,28.5%,,17.3%,10.2%,30.7%
O=C(Nc1cccc(-c2nc(-c3ccc(NC(=O)c4cccs4)cc3Cl)no2)c1)Nc1ccc(NC(=O)C2CC2)c(C(F)(F)F)c1,-50.2% (active),-34.2% (active),-51.8% (active),-23.6% (active),-28.2% (active),0.236% (active),-67.7% (active),-89% (active),6.43% (active),-4.78% (active),-25.9% (active),2.05% (active),-14.6% (active),-81.3% (active),-30.6% (active),-40.4% (active),-54.2% (active),-27.1% (active),45.5%,
CC1=C2C(=C[C@@](C)(COS(N)(=O)=O)[C@@H]2O)C(=O)[C@](C)(O)C12CC2,41.2%,94.9%,81.2%,54.6%,95.9%,47.4%,85.8%,55.7%,98.2%,97.3%,102%,74.3%,41.4%,80.8%,53.9%,60.7%,62.6%,104%,63.5%,
Cn1cc2c(c1)-c1c(sc3nc(-c4ccc(NC(=O)Nc5cc(C(C)(C)C)on5)cc4)cn13)CC2,65.5%,60.2%,59.9%,18.2%,95.4%,42.1%,28.1%,32.1%,28.2%,12%,9.8% (active),53.8%,,57.7%,49.3%,66.7%,,-0.139% (active),52.8%,-7.75% (active)
Oc1ccc(-c2nnc(SCc3ccc(O)c4ncccc34)n2-c2ccccc2)cc1,38.1%,7.56% (active),18.7%,-8.86% (active),34.3%,8.27% (active),16.1%,16%,6.99% (active),12.5%,37.3%,10.1%,,10.2%,18.7%,8.1% (active),3.67% (active),39.8%,8.08% (active),15.5%
O=C1/C(=C/c2ccccc2[N+](=O)[O-])Oc2ccc(O)cc21,75%,69.8%,30.9%,21.4%,99.1%,2.35% (active),48.3%,87.3%,-2.68% (active),6.41% (active),2.82% (active),20.7%,38.2%,34.8%,84%,33.5%,-18.9% (active),53.6%,49%,
O=S(=O)(Nc1cc(Cl)c(F)c(Cl)c1)c1ccc(-c2cnc(C3CC3)o2)cc1,51.9%,47.6%,48.7%,56.8%,72.5%,49.4%,12%,15.5%,20.7%,38%,36%,44.5%,48.4%,58.3%,72.8%,43.5%,15.4%,30.5%,26.8%,
Cc1cc2nc(C(Cl)Cl)nc(-c3ccco3)n2n1,103%,63.8%,93.7%,90.7%,89.5%,22%,51.2%,51.7%,98.2%,74.3%,86.8%,80.5%,75.8%,79.5%,93.3%,91.1%,22.4%,94%,62.6%,
